The text below walks through data of PubChem BioAssay (NCI).

Test systems include DU-145 prostate; K-562 leukemia; MALME-3M melanoma; MDA-MB-231 breast; RXF 393 renal; SF-268 CNS; SF-295 CNS; SF-539 CNS; UACC-257 melanoma; M14 melanoma; HCT-15 colon; HT29 colon; SNB-75 CNS; SNB-19 CNS; PC-3 prostate; SK-MEL-5 melanoma; UACC-62 melanoma; LOX IMVI melanoma; SK-MEL-28 melanoma; U251 CNS.
Assay in all cases: NCI-60 one-dose screen, 48 h (100 = growth as untreated, 0 = no growth, -100 = all killed)
What all share (conditions): 10 µM unless noted

Compounds without any hit were thinned out: in the full panel of roughly 83,000, 20% have a hit.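 Percent growth is the endpoint: 0 to 100 indicates growth inhibition (40 means 60% inhibition), 0 means no net growth, and negative values indicate cell death.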 A number with no mark means an inactive call. The source made the active and inactive calls. The calls were made as follows: active = growth percent below 10; inactive = the rest.

With `COc1ccc(OC)c2ncccc12`, the growth in the experiment on DU-145 prostate is 112%; in the experiment on K-562 leukemia, 96%; in the experiment on MALME-3M melanoma it was 89.7%; with MDA-MB-231 breast, 109%; in the experiment with RXF 393 renal, 107%; in the experiment with SF-268 CNS it was 102%. Also, the growth was 95% in the experiment with SF-295 CNS; 102% in the experiment on SF-539 CNS; 110% in the experiment with UACC-257 melanoma; 93.5% in the experiment on M14 melanoma; 96.3% in the experiment on HCT-15 colon; 97.4% in the experiment on HT29 colon. Further, the growth with SNB-75 CNS was 88.6%; in the experiment on SNB-19 CNS it was 110%; in the experiment with PC-3 prostate, 92%; with SK-MEL-5 melanoma it was 102%; in the experiment with UACC-62 melanoma it was 114%; in the experiment with LOX IMVI melanoma, 95.6%. For the same compound, the growth in the experiment on SK-MEL-28 melanoma was 117%.
Regarding `Cc1nc2cc(Nc3nc(NCCO)nc(Nc4ccc(F)cc4)n3)ccc2n1Cc1ccccc1`, the growth in the experiment on DU-145 prostate is 88.5%; in the experiment on K-562 leukemia, 19.2%; in the experiment with MALME-3M melanoma, 105%; with MDA-MB-231 breast, 80.3%; in the experiment with RXF 393 renal, 90.2%; in the experiment with SF-268 CNS, 92.2%. Further, the growth in the experiment on SF-295 CNS is 86.4%; in the experiment with SF-539 CNS it was 94.4%; in the experiment with UACC-257 melanoma, 98.8%; with M14 melanoma it was 93%; in the experiment on HCT-15 colon, 100%; in the experiment on HT29 colon it was 71.9%. In addition, the growth with SNB-75 CNS is 102%; with SNB-19 CNS, 100%; in the experiment on U251 CNS it was 86.3%; in the experiment with SK-MEL-5 melanoma it was 80.3%; in the experiment with LOX IMVI melanoma it was 81.9%; with SK-MEL-28 melanoma, 108%.
In the case of `COc1ccc(-c2c3c(N)c4c(nc3nc3c2c(C)nn3-c2ccccc2)CCCC4)cc1`, the growth in the experiment on DU-145 prostate was 80.4%; in the experiment on K-562 leukemia it was 11.9%; in the experiment with MALME-3M melanoma, 113%; in the experiment with MDA-MB-231 breast it was 76.1%; with RXF 393 renal, 84.2%; in the experiment with SF-268 CNS it was 86%. The growth in the experiment on SF-295 CNS was 84.9%; in the experiment on SF-539 CNS it was 91.8%; in the experiment on UACC-257 melanoma, 108%; with M14 melanoma, 87.9%; in the experiment on HCT-15 colon, 68.2%; with HT29 colon, 21.1%. Also, the growth was 78.6% with SNB-75 CNS; 103% in the experiment on SNB-19 CNS; 64.9% in the experiment with PC-3 prostate; 90.9% with SK-MEL-5 melanoma; 92.9% in the experiment on UACC-62 melanoma; 92.6% in the experiment with LOX IMVI melanoma. Besides, the growth in the experiment on SK-MEL-28 melanoma is 96.9%.
As to `O=C(COc1ccc(/C=C2\CSc3ccccc3C2=O)cc1)c1ccc(Cl)cc1`, the growth is 113% in the experiment with DU-145 prostate; 99.2% with K-562 leukemia; 98.7% in the experiment with MALME-3M melanoma; 97% in the experiment on MDA-MB-231 breast; 90.4% in the experiment on RXF 393 renal; 104% in the experiment on SF-268 CNS. The growth with SF-295 CNS is 125%; in the experiment with SF-539 CNS, 106%; in the experiment on UACC-257 melanoma it was 121%; with M14 melanoma, 101%; in the experiment with HCT-15 colon, 108%; with HT29 colon it was 121%. Also, the growth with SNB-75 CNS is 108%; with SNB-19 CNS, 92.3%; with U251 CNS, 104%; in the experiment on UACC-62 melanoma it was 83%; with LOX IMVI melanoma, 95%; with SK-MEL-28 melanoma it was 124%.
As to `Cc1c(C(=O)Nc2nc(-c3ccccc3)cs2)nnn1-c1cccc2ccccc12`, the growth in the experiment on DU-145 prostate is 64.7% [50 µM]; in the experiment on K-562 leukemia it was 30.5% [50 µM]; in the experiment with MALME-3M melanoma, 55.4% [50 µM]; with MDA-MB-231 breast, 68.7% [50 µM]; with RXF 393 renal, 89.1% [50 µM]; in the experiment with SF-268 CNS, 72.5% [50 µM]. Moreover, the growth in the experiment on SF-295 CNS was 37.2% [50 µM]; in the experiment on SF-539 CNS, 69.2% [50 µM]; in the experiment with UACC-257 melanoma, 44.9% [50 µM]; in the experiment on M14 melanoma, 64.7% [50 µM]; with HCT-15 colon, 57.9% [50 µM]; in the experiment with HT29 colon, 64.3% [50 µM]. The growth with SNB-75 CNS is 80.6% [50 µM]; in the experiment with SNB-19 CNS, 72.3% [50 µM]; with PC-3 prostate it was 53.8% [50 µM]; in the experiment with SK-MEL-5 melanoma, -2.94% [50 µM] (active); in the experiment on UACC-62 melanoma, 49.2% [50 µM]; in the experiment with LOX IMVI melanoma, 43.4% [50 µM]. In addition, in the experiment on SK-MEL-28 melanoma, the growth was 69.9% [50 µM].
As to `C[C@H]1C(=O)C23CCC1C[C@@]21O[C@@H]2C(C)(C)C=CC(=O)C23COC1=O`, the growth with DU-145 prostate was 104%; in the experiment on K-562 leukemia, 104%; with MALME-3M melanoma, 110%; in the experiment on MDA-MB-231 breast, 118%; in the experiment with RXF 393 renal, 108%; in the experiment on SF-268 CNS, 104%. For the same compound, the growth with SF-295 CNS is 110%; with SF-539 CNS, 111%; in the experiment with UACC-257 melanoma it was 98.7%; in the experiment with M14 melanoma, 102%; with HCT-15 colon, 109%; in the experiment on HT29 colon, 110%. Also, the growth with SNB-75 CNS was 83.6%; with SNB-19 CNS, 100%; with U251 CNS, 105%; with SK-MEL-5 melanoma, 103%; with LOX IMVI melanoma it was 93.7%; in the experiment on SK-MEL-28 melanoma, 111%.
For `Cc1ccc(-c2c3c(N)c4c(nc3nc3c2c(C)nn3-c2ccccc2)CCCC4)cc1`, the growth in the experiment with DU-145 prostate was 105%; with K-562 leukemia, 36.6%; in the experiment on MALME-3M melanoma, 107%; in the experiment on MDA-MB-231 breast, 97.1%; with RXF 393 renal, 97%; in the experiment on SF-268 CNS, 108%. For the same compound, the growth in the experiment with SF-295 CNS is 100%; in the experiment on SF-539 CNS, 103%; in the experiment with UACC-257 melanoma, 92.2%; in the experiment on M14 melanoma it was 110%; with HCT-15 colon, 99.3%; with HT29 colon it was 95.4%. For the same compound, the growth is 97.2% in the experiment with SNB-75 CNS; 108% in the experiment with SNB-19 CNS; 90.9% in the experiment with PC-3 prostate; 104% in the experiment with SK-MEL-5 melanoma; 106% with UACC-62 melanoma; 93.9% with LOX IMVI melanoma. In addition, in the experiment on SK-MEL-28 melanoma, the growth is 99.8%.
With `Cc1ccc2c(N/N=C\c3ccco3)cc(C)nc2n1`, the growth in the experiment on DU-145 prostate was 59.6%; in the experiment on K-562 leukemia, 37.2%; in the experiment on MALME-3M melanoma, 90.7%; in the experiment on MDA-MB-231 breast, 68.9%; in the experiment on RXF 393 renal, 63.7%; in the experiment on SF-268 CNS it was 77.5%. For the same compound, the growth is 69.5% in the experiment on SF-295 CNS; 72% with SF-539 CNS; 76.5% with UACC-257 melanoma; 34.6% in the experiment with M14 melanoma; 36.6% in the experiment on HCT-15 colon; 26.6% with HT29 colon. Moreover, the growth in the experiment with SNB-75 CNS is 85.5%; with SNB-19 CNS, 87.4%; in the experiment with PC-3 prostate, 70.5%; with SK-MEL-5 melanoma, 94.8%; in the experiment on UACC-62 melanoma, 51.1%; in the experiment on LOX IMVI melanoma, 46.5%. Further, the growth with SK-MEL-28 melanoma is 80.5%.
